# Measured values: the supplement of paper PMC5662767
# Structures can show the parent of a compound that is named as a salt.
# System: Drosophila S2 cl14 SmoIP sensor cells
# Test: normalized SmoIP GFP fluorescence (untreated unstimulated = 0%, untreated Hh-stimulated = 100%); higher = more Smo activation sensor fluorescence
# Details: stimulation: Hh conditioned medium (+Hh); compound concentration: 2 uM; 24 h
# 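Further: flow cytometry read-out as median GFP intensity of gated cells, compounds added 30 min before Hh-conditioned or mock medium, mock-treated cells serving as unstimulated baseline.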
row,Structure (SMILES),normalized SmoIP GFP fluorescence
1,NCCc1c[nH]cn1 [histamine-2hcl],104%
2,CN(C)CCC(c1ccc(Br)cc1)c1ccccn1 (configuration not stated) [brompheniramine],138%
3,Cn1cnc2c(F)c(Nc3ccc(Br)cc3Cl)c(C(=O)NOCCO)cc21,126%
4,O=C(/C=C/c1cccc(S(=O)(=O)Nc2ccccc2)c1)NO [Belinostat],189%

# Same assay, conditions: stimulation: mock conditioned medium (-Hh); compound concentration: 2 uM; 24 h
row,Structure (SMILES),normalized SmoIP GFP fluorescence
1,CC(C)c1nc(CN(C)C(=O)N[C@@H](CCN2CCOCC2)C(=O)N[C@H](CC[C@H](Cc2ccccc2)NC(=O)OCc2cncs2)Cc2ccccc2)cs1 [cobicistat-gs-9350],0.474%
2,COc1ccccc1Oc1c(NS(=O)(=O)c2ccc(C(C)(C)C)cc2)nc(-c2ncccn2)nc1OCCO [bosentan-hydrate],-1.63%
3,COc1cc2ncnc(Nc3ccc(F)c(Cl)c3)c2cc1OCCCN1CCOCC1 [Gefitinib],-4.53%
4,Cn1c(=O)c2[nH]cnc2n(C)c1=O [Aminophylline(Truphylline)],-6.51%
5,O=C(NC[C@H](O)CO)c1ccncc1Nc1ccc(I)cc1F,46.7%
6,C=CCc1ccc(O)c(-c2ccc(O)c(CC=C)c2)c1 [Honokiol],-9.22%
7,CCOC(=O)CCNc1cc(N2CCc3ccccc3CC2)nc(-c2ccccn2)n1,-2.48%
8,CCNC(=O)[C@H]1O[C@@H](n2cnc3c(N)nc(NCCc4ccc(CCC(=O)O)cc4)nc32)[C@H](O)[C@@H]1O,-8.77%
9,Cc1csc(-c2nnc(Nc3ccc(Oc4ncccc4-c4ccnc(N)n4)cc3)c3ccccc23)c1,-0.747%
10,Nc1ncnc2c1c(-c1cccc(OCc3ccccc3)c1)cn2C1CC(CN2CCCC2)C1 (configuration not stated),5.45%
11,CC1(C)CC(=O)c2c(C(F)(F)F)nn(-c3ccc(C(N)=O)c(N[C@H]4CC[C@H](O)CC4)c3)c2C1,12.3%
12,CNC(=O)c1cc(Oc2ccc(NC(=O)Nc3ccc(Cl)c(C(F)(F)F)c3)c(F)c2)ccn1,27.4%
13,COc1ccc(CNC(=O)Nc2ncc([N+](=O)[O-])s2)cc1,-11%
14,CC(C)c1nc(CN(C)C(=O)N[C@H](C(=O)N[C@@H](Cc2ccccc2)C[C@H](O)[C@H](Cc2ccccc2)NC(=O)OCc2cncs2)C(C)C)cs1 [Ritonavir],-4.47%
15,Cc1cnc(-c2cnc(NCCNc3ccc(C#N)cn3)nc2-c2ccc(Cl)cc2Cl)[nH]1,-0.151%
16,C#C[C@]1(OC(C)=O)CC[C@H]2[C@@H]3CCC4=C[C@@H](OC(C)=O)CC[C@@H]4[C@H]3CC[C@@]21C [ethynodiol-diacetate],-1.63%
17,Cc1cc(O)c2c(c1)C(=O)c1cccc(O)c1C2=O [Chrysophanic-acid-Chrysophanol],-7.42%
18,CN(c1ncccc1CNc1nc(Nc2ccc3c(c2)CC(=O)N3)ncc1C(F)(F)F)S(C)(=O)=O,39.3%
19,COc1cc([C@@H]2c3cc4c(cc3[C@@H](O[C@@H]3O[C@@H]5CO[C@@H](C)O[C@H]5[C@H](O)[C@H]3O)[C@H]3COC(=O)[C@H]23)OCO4)cc(OC)c1OP(=O)(O)O [Etopophos],28.7%

row,Structure (SMILES),normalized SmoIP GFP fluorescence
1,O=C(NC[C@H]1CN(c2ccc(N3CCOCC3=O)cc2)C(=O)O1)c1ccc(Cl)s1 [Rivaroxaban],-1.34%
2,N#Cc1cc(CN2CCC(Nc3ncnc4sc(Cl)cc34)CC2)ccc1F,-12.6%
3,CN(C)Cc1ccc(-c2nc3cccc4c3n2CCNC4=O)cc1,-14.3%
4,COc1cc(NC(=O)c2ccc(-c3ccc(Cl)cc3)o2)cc(OC)c1,-1.97%
5,COc1ccc(-c2ccc3c(N4CCOC[C@@H]4C)nc(N4CCOC[C@@H]4C)nc3n2)cc1CO,-2.96%
6,COc1cc2nccc(Oc3ccc(NC(=O)NC4CC4)c(Cl)c3)c2cc1C(N)=O,7.92%
7,Cc1ccc(Sc2ccccc2N2CCNCC2)c(C)c1,-11.4%
8,C[C@@H](c1ncncc1F)[C@](O)(Cn1cncn1)c1ccc(F)cc1F [Voriconazole],1.57%
9,CNC(=O)c1cc(Oc2ccc(NC(=O)Nc3ccc(Cl)c(C(F)(F)F)c3)cc2)ccn1 [sorafenib],9.54%
10,COc1ccc(C2CNC(=O)C2)cc1OC1CCCC1 (configuration not stated) [Rolipram],-1.88%
11,CO[C@H]1C[C@@H]2CC[C@@H](C)[C@@](O)(O2)C(=O)C(=O)N2CCCC[C@H]2C(=O)O[C@H]([C@H](C)C[C@@H]2CC[C@@H](OCCO)[C@H](OC)C2)CC(=O)[C@H](C)/C=C(\C)[C@@H](O)[C@@H](OC)C(=O)[C@H](C)C[C@H](C)/C=C/C=C/C=C/1C [Everolimus(RAD001)],-10.1%
12,C[C@H](Nc1ncnc2nc[nH]c12)c1cc2cccc(Cl)c2c(=O)n1-c1ccccc1,-4.24%
13,Cn1c(N2CCCCS2(=O)=O)nc(C(=O)NCc2ccc(F)cc2)c(O)c1=O,-2.42%
14,CN[C@H]1CC[C@@H](c2ccc(Cl)c(Cl)c2)c2ccccc21 [sertraline-hcl],2.46%
15,C/C(=N\NC(=S)N1CCC1)c1ccccn1,30.1%
16,NCCc1c[nH]cn1 [histamine-2hcl],1.21%
17,CN(C)CCC(c1ccc(Br)cc1)c1ccccn1 (configuration not stated) [brompheniramine],-5.17%
18,Cn1cnc2c(F)c(Nc3ccc(Br)cc3Cl)c(C(=O)NOCCO)cc21,42.9%
19,O=C(/C=C/c1cccc(S(=O)(=O)Nc2ccccc2)c1)NO [Belinostat],54.6%
